Drawing on PubChem BioAssay (NCI), this text covers growth for 9 compounds.

Common to all, as to test: NCI-60 one-dose screen, 48 h (100 = growth as untreated, 0 = no growth, -100 = all killed)
The subject of one experiment is HCT-15 colon. To be noted: 10 µM unless noted.
Another experiment relates to HT29 colon. To be noted: 10 µM unless noted.
The subject of another experiment is SNB-75 CNS. The following applies: 10 µM unless noted.
The test system of the next experiment is SNB-19 CNS. To be noted: 10 µM unless noted.
The next experiment deals with U251 CNS. To be noted: 10 µM unless noted.
A further experiment deals with PC-3 prostate. The following applies: 10 µM unless noted.
In the next experiment the test system is SK-MEL-5 melanoma. To be noted: 10 µM unless noted.
A further experiment relates to UACC-62 melanoma. The following applies: 10 µM unless noted.
A further experiment has as its system LOX IMVI melanoma. The following applies: 10 µM.
For a further experiment, the system named is SK-MEL-28 melanoma. The following applies: 10 µM unless noted.
The next experiment deals with EKVX NSCLC. To be noted: 10 µM unless noted.
The test system of the next experiment is SN12C renal. The following applies: 10 µM unless noted.
For another experiment, the system named is UO-31 renal. The following applies: 10 µM unless noted.
In another experiment the test system is TK-10 renal. The following applies: 10 µM unless noted.
In another experiment the test system is ACHN renal. The following applies: 10 µM unless noted.
A further experiment concerns CAKI-1 renal. The following applies: 10 µM unless noted.
The test system of the next experiment is A498 renal. The following applies: 10 µM unless noted.
In the next experiment the test system is CCRF-CEM leukemia. The following applies: 10 µM unless noted.
The subject of a further experiment is MOLT-4 leukemia. The following applies: 10 µM unless noted.
For another experiment, the system named is SK-MEL-2 melanoma. The following applies: 10 µM unless noted.

This is part of a sample that, as a whole, favours compounds with a hit. Of some 83,000 tested, about 20% had one in any assay.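 Percent growth is the endpoint: 0 to 100 indicates growth inhibition (40 means 60% inhibition), 0 means no net growth, and negative values indicate cell death.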 Unmarked numbers belong to inactive results. Calls of active or inactive are those of the source. The calls were made as follows: active = growth percent below 10; inactive = the rest.

For `CCOc1ccc(C(=O)NCC(C)C)cc1`, the growth was 103% in the experiment on HCT-15 colon; 106% in the experiment on HT29 colon; 81.8% with SNB-75 CNS; 99.3% with SNB-19 CNS; 101% in the experiment on U251 CNS; 98.1% with PC-3 prostate. For the same compound, the growth with SK-MEL-5 melanoma is 101%; with UACC-62 melanoma, 101%; with LOX IMVI melanoma, 97.2%; with SK-MEL-28 melanoma it was 106%; in the experiment with EKVX NSCLC, 106%; in the experiment on SN12C renal, 99.9%. The growth with UO-31 renal was 93.5%; in the experiment on TK-10 renal it was 97.8%; in the experiment with ACHN renal, 107%; with CAKI-1 renal, 101%; in the experiment on A498 renal, 92.1%; with CCRF-CEM leukemia it was 103%. Moreover, the growth with MOLT-4 leukemia is 100%.

For the compound `S=c1nc(-c2ccccn2)c(-c2ccccn2)n[nH]1`, the growth is 100% with HCT-15 colon; 103% with HT29 colon; 107% in the experiment with SNB-75 CNS; 112% in the experiment with SNB-19 CNS; 102% with U251 CNS; 97.7% in the experiment with PC-3 prostate. In addition, the growth was 108% in the experiment on SK-MEL-5 melanoma; 116% with UACC-62 melanoma; 95.9% with LOX IMVI melanoma; 114% in the experiment with SK-MEL-28 melanoma; 118% with SN12C renal; 81.1% in the experiment on UO-31 renal. The growth in the experiment on TK-10 renal was 98.6%; in the experiment with ACHN renal it was 109%; in the experiment with CAKI-1 renal it was 110%; in the experiment with A498 renal it was 119%; in the experiment with CCRF-CEM leukemia, 97.2%; with MOLT-4 leukemia, 87.7%.

Take `CC(C)c1ccc(C(=O)OCCCl)cc1`: the growth with HCT-15 colon was 94%; with HT29 colon, 109%; in the experiment on SNB-75 CNS it was 94%; with SNB-19 CNS it was 91.1%; in the experiment with U251 CNS, 101%; in the experiment with PC-3 prostate, 106%. The growth was 100% in the experiment on SK-MEL-5 melanoma; 110% in the experiment on UACC-62 melanoma; 97.1% in the experiment with LOX IMVI melanoma; 92% with SK-MEL-28 melanoma; 102% in the experiment with EKVX NSCLC; 99.3% in the experiment on SN12C renal. Also, the growth is 92.6% in the experiment on UO-31 renal; 94.6% in the experiment with TK-10 renal; 94.5% in the experiment on ACHN renal; 383% in the experiment on CAKI-1 renal; 92.7% with A498 renal; 107% in the experiment with CCRF-CEM leukemia. In the experiment on MOLT-4 leukemia, the growth was 100%.

Consider `Clc1cccc(Cl)c1CSc1nc2ccccc2n2cccc12`, for which the growth with HCT-15 colon was 68.2%; in the experiment on HT29 colon, 79.6%; with SNB-75 CNS it was 86.5%; in the experiment with SNB-19 CNS, 105%; in the experiment with U251 CNS, 95.3%; in the experiment with PC-3 prostate, 96.5%. Besides, the growth is 103% with SK-MEL-5 melanoma; 96.3% in the experiment with UACC-62 melanoma; 96.4% with LOX IMVI melanoma; 103% in the experiment with SK-MEL-28 melanoma; 102% in the experiment with SN12C renal; 71.8% with UO-31 renal. Also, the growth with TK-10 renal was 103%; in the experiment with ACHN renal, 97.3%; in the experiment on CAKI-1 renal it was 70.5%; with A498 renal, 115%; in the experiment with CCRF-CEM leukemia, 100%; in the experiment with MOLT-4 leukemia it was 92.9%.

As to `CN(C)c1ccc(O)c2c1CC1CC3C(N(C)C)C(=O)C(C(N)=O)=C(O)C3(O)C(=O)C1=C2O` (stereo not given), the growth with HCT-15 colon was 25.4%; in the experiment on HT29 colon, 57.5%; with SNB-75 CNS it was 55.8%; in the experiment on SNB-19 CNS it was 55.5%; in the experiment on U251 CNS it was 25.7%; in the experiment on PC-3 prostate it was 34.6%. Moreover, the growth in the experiment with SK-MEL-5 melanoma was 25.6%; with UACC-62 melanoma, 29%; in the experiment with LOX IMVI melanoma, 29.3%; in the experiment with SK-MEL-28 melanoma it was 47.4%; in the experiment with SK-MEL-2 melanoma, 17.6%; with UO-31 renal, 23.6%. In addition, the growth with ACHN renal was 35.5%; with CAKI-1 renal, -3.07% (active); with A498 renal, 26.2%; in the experiment on CCRF-CEM leukemia it was 44.9%; in the experiment with MOLT-4 leukemia it was 79.1%.

Regarding `CCCC(OC(C)=O)c1ccc2c(c1)OCO2` (stereo not given), the growth in the experiment with HCT-15 colon was 115%; in the experiment with HT29 colon, 103%; in the experiment with SNB-75 CNS, 96.9%; with SNB-19 CNS it was 105%; in the experiment on U251 CNS, 96%; with PC-3 prostate, 102%. In addition, the growth is 102% with SK-MEL-5 melanoma; 102% in the experiment with UACC-62 melanoma; 103% in the experiment with LOX IMVI melanoma; 106% in the experiment with SK-MEL-28 melanoma; 117% in the experiment on EKVX NSCLC; 106% in the experiment on SN12C renal. Moreover, the growth in the experiment on UO-31 renal was 86.8%; in the experiment on TK-10 renal, 106%; with ACHN renal, 111%; in the experiment with CAKI-1 renal, 101%; with A498 renal it was 96.7%; in the experiment on CCRF-CEM leukemia, 105%. In the experiment with MOLT-4 leukemia, the growth was 107%.

Regarding `C=CCC(OC(C)=O)c1ccc(C(C)C)cc1` (stereo not given), the growth in the experiment with HCT-15 colon was 107%; in the experiment with HT29 colon, 92.5%; in the experiment with SNB-75 CNS it was 102%; in the experiment on SNB-19 CNS it was 101%; in the experiment on U251 CNS it was 122%; in the experiment on PC-3 prostate, 99.1%. The growth in the experiment with SK-MEL-5 melanoma was 117%; with UACC-62 melanoma, 105%; with LOX IMVI melanoma, 104%; in the experiment with SK-MEL-28 melanoma it was 120%; in the experiment on EKVX NSCLC, 113%; in the experiment with SN12C renal it was 104%. Also, the growth is 84.9% in the experiment with UO-31 renal; 96.4% in the experiment on TK-10 renal; 108% in the experiment with ACHN renal; 121% in the experiment with CAKI-1 renal; 87.3% with A498 renal; 102% in the experiment with CCRF-CEM leukemia. For the same compound, the growth with MOLT-4 leukemia was 105%.

With `Cc1cc(CO)c(O)c(CO)c1`, the growth in the experiment on HCT-15 colon was 102%; in the experiment with HT29 colon it was 95.4%; with SNB-75 CNS, 64.4%; in the experiment with SNB-19 CNS, 114%; with U251 CNS, 98.8%; with PC-3 prostate it was 101%. The growth with SK-MEL-5 melanoma is 108%; with UACC-62 melanoma, 104%; with LOX IMVI melanoma, 90.7%; in the experiment on SK-MEL-28 melanoma it was 108%; with EKVX NSCLC it was 106%; in the experiment with UO-31 renal, 90.9%. In addition, the growth in the experiment with TK-10 renal was 97.1%; in the experiment with ACHN renal it was 103%; in the experiment with CAKI-1 renal it was 96.8%; in the experiment on A498 renal, 95.5%; in the experiment with MOLT-4 leukemia, 21.4%.

For `Cc1nc(O)cc(=O)[nH]1`, the growth in the experiment on HCT-15 colon is 119%; in the experiment with HT29 colon, 108%; in the experiment on SNB-75 CNS it was 97.1%; in the experiment on SNB-19 CNS, 109%; with U251 CNS, 118%; in the experiment with PC-3 prostate, 97%. Moreover, the growth with SK-MEL-5 melanoma is 109%; in the experiment with UACC-62 melanoma, 113%; with LOX IMVI melanoma, 108%; with SK-MEL-28 melanoma it was 110%; in the experiment with EKVX NSCLC, 108%; in the experiment with SN12C renal, 109%. Besides, the growth is 72.8% with UO-31 renal; 107% in the experiment on TK-10 renal; 107% in the experiment with ACHN renal; 109% with CAKI-1 renal; 96.2% with A498 renal; 106% in the experiment with CCRF-CEM leukemia. In the experiment with MOLT-4 leukemia, the growth was 103%.
